The record followed here is PubChem BioAssay.

Each structure is given as a SMILES string. The source made the active and inactive calls.

Test [1] can be described thus: binders of probe aFSTL3 on microarray, primary screen, stem cell growth factor project, biochemical, small-molecule microarray, fluorescence 635/667 (AID 1064).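 Note: measures binding of the biotinylated anti-FSTL3 antibody to printed compounds.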 The note with it: higher = more signal.
Test [2] is described as follows: binders from COS7 lysate, DM2A8 probe, primary screen, torsin A project, cell lysate, small-molecule microarray, fluorescence 635/667 (AID 1065). The note with it: higher = more signal, COS7 lysate expressing mutant human TOR1A.
The nature of test [3]: binders of probe aFGF2 on microarray, primary screen, stem cell growth factor project, biochemical, small-molecule microarray, fluorescence 635/667 (AID 1067).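 Note: measures binding of biotinylated aFGF2 protein to printed compounds on slides; z-score merges feature fluorescence and signal-to-noise across triplicate slides.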 The following applies: higher = more signal.
A short description of test [4]: binders of probe aFGF10 on microarray, primary screen, stem cell growth factor project, biochemical, small-molecule microarray, fluorescence 635/667 (AID 1071).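 Note: score merges 667 nm spot intensity and signal to noise from triplicate slides.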 The note with it: higher = more signal.
In test [5] the target is Neurogenic locus notch homolog protein 2 (Homo sapiens) (UniProt Q04721). Put plainly: Notch2 binders on small-molecule microarrays, primary screen, biochemical, small-molecule microarray, 635 nm fluorescence, stem cell growth factors (AID 1073). The following applies: Notch2 binding, higher = more signal.
The target of test [6] is Pro-neuregulin-1, membrane-bound isoform (Homo sapiens) (UniProt Q02297). Nature of the test: NRG1 binders on small-molecule microarrays, primary screen, psychiatric disease protein project, biochemical, small-molecule microarray, fluorescence 635/667 (AID 1075).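 Note: score combines 667 nm spot fluorescence with signal to noise.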 The note with it: NRG1 binding, 635 nm fluorescence, higher = more signal.
Test [7] deals with Neuregulin-1 EGF-like domain. Nature of the test: binders of neuregulin-1 EGF-like domain, primary screen, biochemical, small-molecule microarray, 635 nm fluorescence (AID 1081).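 Note: binding of the protein to compounds printed on small-molecule microarray slides.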 The following applies: small-molecule microarray binding, higher = more signal.
Test [8] is described as follows: FRG1 promoter luciferase signal modulators, primary screen, FRG1 inhibition for FSHD, cell-based, C2C12 myotubes, firefly/Renilla luciferase, luminescence (AID 1084). The following applies: higher = more signal, called active from +8 up or from −8 down.
The nature of test [9]: binders of probe aFST on microarray, primary screen, stem cell growth factor project, biochemical, small-molecule microarray, fluorescence 635/667 (AID 1086).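 Note: score merges 667 nm fluorescence with signal-to-noise of each printed compound spot.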 The note with it: higher = more signal.
The nature of test [10]: binders of probe aHhip on microarray, primary screen, stem cell growth factor project, biochemical, small-molecule microarray, fluorescence 635/667 (AID 1087).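 Note: score merges spot fluorescence at 667nm with spot signal to noise ratio.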 The note with it: higher = more signal.
Test [11] concerns PRMT1 (protein arginine N-methyltransferase 1). Nature of the test: PRMT1 binders on small-molecule microarrays, primary screen, biochemical, small-molecule microarray, 635 nm fluorescence (AID 1088).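 Note: binding of Prmt1 protein to compounds spotted on small-molecule microarray slides.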 The following applies: small-molecule microarray binding, higher = more signal.
A short description of test [12]: yeast growth modulation, basal conditions, primary screen, YJM789 clinical isolate, OD600, 24 h (AID 1089).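 Note: growth of clinical yeast isolate S. cerevisiae YJM 789 seeded 1000 cells per well; test concentration not given here.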 The following applies: S. cerevisiae YJM789 growth, higher = more signal, called active from +8 up or from −8 down.
Test [13] in a line: fission yeast growth modulation, primary screen, strain 972, OD600, 24 h, no modulator (AID 1090).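 Note: basal condition with compound alone and no growth modifier present; test concentration not given here.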 The following applies: S. pombe 972 growth, higher = more signal, called active from +8 up or from −8 down.
Test [14] is described as follows: S. cerevisiae growth modulation with rapamycin, primary screen, strain BY4716, OD600, 96 h (AID 1091). Note: test concentration not given here. The note with it: higher = more signal, called active from +8 up or from −8 down.
Test [15] concerns the target Torsin-1A-interacting protein 2 (Homo sapiens) (UniProt Q8NFQ8). Put plainly: LULL1 binders on small-molecule microarray, primary screen, cell lysate, human LULL1 lysate, 635/667 nm fluorescence (AID 1092).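 Note: score merges per-feature 667 nm fluorescence with signal-to-noise.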 The note with it: hLULL1 lysate binding, 635 nm fluorescence, higher = more signal.
A short description of test [16]: E. coli growth modulation, two-sided OD650, primary screen, E. coli filamentation project, strain DRC41, 24 h (AID 1093).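 Note: MC1000 strain lacking acrAB efflux and sulA so SOS filamentation is blocked; test concentration not given here.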 The following applies: OD650, 24 h, higher = more signal, called active from +8 up or from −8 down.
A short description of test [17]: small-molecule microarray binders of probe aLefty2, primary screen, biochemical, biotinylated probe, 635/667 nm fluorescence (AID 1094).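 Note: score merges spot fluorescence near 667 nm with spot signal-to-noise ratio.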 The following applies: higher = more signal.
Test [18] concerns Noggin (protein binding on small-molecule microarray). Put plainly: Noggin binders on small-molecule microarray, primary screen, biochemical, 635/667 nm fluorescence (AID 1095).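 Note: score merges 667 nm feature fluorescence with signal to noise over triplicate slides.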 The following applies: 635 nm fluorescence, higher = more signal.
The target in test [19] is Neurogenic locus notch homolog protein 3 (Homo sapiens) (UniProt Q9UM47). Nature of the test: NOTCH3 binders on small-molecule microarray, primary screen, biochemical, 635/667 nm fluorescence (AID 1096). The following applies: NOTCH3 binding, 635 nm fluorescence, higher = more signal.
Test [20] can be described thus: small-molecule microarray binders of probe aEGFR, primary screen, biochemical, biotinylated probe, 635/667 nm fluorescence (AID 1097).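 Note: probe is a biotinylated anti-EGFR antibody binding compounds printed on slides; score combines fluorescence near 667 nm and signal to noise of each spot.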 The note with it: higher = more signal.

Chain of Neurogenic locus notch homolog protein 3 (Homo sapiens) (Q9UM47 whole entry, looked up): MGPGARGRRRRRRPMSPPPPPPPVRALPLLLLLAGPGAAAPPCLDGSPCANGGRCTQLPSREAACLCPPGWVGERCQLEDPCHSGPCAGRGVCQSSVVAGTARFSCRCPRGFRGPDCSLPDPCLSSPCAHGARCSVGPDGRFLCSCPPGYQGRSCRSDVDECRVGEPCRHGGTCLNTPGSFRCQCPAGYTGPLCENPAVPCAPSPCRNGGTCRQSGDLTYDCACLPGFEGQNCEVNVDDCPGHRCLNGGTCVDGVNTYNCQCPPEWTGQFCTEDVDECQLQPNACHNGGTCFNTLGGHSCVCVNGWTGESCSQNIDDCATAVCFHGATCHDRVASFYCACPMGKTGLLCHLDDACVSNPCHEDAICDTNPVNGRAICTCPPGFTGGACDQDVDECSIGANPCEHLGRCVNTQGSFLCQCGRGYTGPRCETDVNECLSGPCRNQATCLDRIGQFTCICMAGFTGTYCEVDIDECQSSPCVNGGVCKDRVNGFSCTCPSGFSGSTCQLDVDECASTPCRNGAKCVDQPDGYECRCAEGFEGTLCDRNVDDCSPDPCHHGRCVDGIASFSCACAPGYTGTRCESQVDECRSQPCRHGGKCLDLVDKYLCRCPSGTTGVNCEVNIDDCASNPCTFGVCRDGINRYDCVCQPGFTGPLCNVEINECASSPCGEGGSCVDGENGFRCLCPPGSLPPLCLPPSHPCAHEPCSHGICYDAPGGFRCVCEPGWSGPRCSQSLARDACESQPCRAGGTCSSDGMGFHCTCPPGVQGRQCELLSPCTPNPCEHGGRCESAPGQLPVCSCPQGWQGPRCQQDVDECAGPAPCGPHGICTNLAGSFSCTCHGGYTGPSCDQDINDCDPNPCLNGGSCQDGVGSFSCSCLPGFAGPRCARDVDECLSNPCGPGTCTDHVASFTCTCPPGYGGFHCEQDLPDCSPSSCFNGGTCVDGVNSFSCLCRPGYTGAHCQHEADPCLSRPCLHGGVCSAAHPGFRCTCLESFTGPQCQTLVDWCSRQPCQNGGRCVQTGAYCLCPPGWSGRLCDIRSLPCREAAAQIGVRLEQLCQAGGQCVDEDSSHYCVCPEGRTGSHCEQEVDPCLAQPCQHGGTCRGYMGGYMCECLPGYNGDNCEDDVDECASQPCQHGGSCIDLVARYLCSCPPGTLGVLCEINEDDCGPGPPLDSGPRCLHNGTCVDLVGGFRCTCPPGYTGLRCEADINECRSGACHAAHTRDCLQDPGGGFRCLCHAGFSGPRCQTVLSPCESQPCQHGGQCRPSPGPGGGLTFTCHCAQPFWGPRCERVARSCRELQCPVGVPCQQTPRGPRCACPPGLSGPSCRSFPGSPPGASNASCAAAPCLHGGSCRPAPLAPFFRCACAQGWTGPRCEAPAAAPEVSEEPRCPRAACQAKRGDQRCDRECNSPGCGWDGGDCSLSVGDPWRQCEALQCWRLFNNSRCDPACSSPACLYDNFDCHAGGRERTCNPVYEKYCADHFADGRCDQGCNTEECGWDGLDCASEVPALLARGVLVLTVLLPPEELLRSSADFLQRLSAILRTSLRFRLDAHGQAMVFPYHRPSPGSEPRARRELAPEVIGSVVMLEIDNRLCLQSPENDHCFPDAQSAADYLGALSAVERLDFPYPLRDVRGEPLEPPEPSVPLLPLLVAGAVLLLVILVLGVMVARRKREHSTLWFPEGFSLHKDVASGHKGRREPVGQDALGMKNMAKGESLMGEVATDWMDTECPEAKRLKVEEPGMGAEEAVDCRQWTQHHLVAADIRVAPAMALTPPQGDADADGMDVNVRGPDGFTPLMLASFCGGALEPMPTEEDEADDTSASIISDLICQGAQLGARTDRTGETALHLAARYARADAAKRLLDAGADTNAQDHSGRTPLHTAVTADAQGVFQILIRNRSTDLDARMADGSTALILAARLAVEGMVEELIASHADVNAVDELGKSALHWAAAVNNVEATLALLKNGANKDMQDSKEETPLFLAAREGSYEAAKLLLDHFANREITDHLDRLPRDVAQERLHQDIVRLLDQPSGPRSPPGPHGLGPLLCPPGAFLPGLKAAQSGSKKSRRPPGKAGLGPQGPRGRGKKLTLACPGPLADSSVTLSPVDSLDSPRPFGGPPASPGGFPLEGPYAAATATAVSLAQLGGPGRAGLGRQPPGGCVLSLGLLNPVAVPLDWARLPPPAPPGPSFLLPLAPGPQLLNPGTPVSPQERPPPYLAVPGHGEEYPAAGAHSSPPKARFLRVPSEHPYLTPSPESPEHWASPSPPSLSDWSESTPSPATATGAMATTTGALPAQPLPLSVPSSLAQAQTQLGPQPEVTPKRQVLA
Chain of Torsin-1A-interacting protein 2 (Homo sapiens) (Q8NFQ8 whole entry, looked up): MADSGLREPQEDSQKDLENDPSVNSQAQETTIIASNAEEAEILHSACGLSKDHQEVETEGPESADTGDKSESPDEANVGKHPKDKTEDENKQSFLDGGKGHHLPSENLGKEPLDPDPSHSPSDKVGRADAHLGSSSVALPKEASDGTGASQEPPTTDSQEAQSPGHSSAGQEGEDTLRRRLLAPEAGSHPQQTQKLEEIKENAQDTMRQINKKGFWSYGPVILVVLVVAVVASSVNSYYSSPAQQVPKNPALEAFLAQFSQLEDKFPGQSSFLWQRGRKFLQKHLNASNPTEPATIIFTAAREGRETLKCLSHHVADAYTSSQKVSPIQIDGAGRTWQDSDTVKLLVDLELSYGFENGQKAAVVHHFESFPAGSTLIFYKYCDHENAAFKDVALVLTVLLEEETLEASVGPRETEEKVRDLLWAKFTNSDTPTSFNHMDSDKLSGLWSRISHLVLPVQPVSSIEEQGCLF
Chain of Pro-neuregulin-1, membrane-bound isoform (Homo sapiens) (Q02297 whole entry, looked up, the tested form may be a part, canonical isoform): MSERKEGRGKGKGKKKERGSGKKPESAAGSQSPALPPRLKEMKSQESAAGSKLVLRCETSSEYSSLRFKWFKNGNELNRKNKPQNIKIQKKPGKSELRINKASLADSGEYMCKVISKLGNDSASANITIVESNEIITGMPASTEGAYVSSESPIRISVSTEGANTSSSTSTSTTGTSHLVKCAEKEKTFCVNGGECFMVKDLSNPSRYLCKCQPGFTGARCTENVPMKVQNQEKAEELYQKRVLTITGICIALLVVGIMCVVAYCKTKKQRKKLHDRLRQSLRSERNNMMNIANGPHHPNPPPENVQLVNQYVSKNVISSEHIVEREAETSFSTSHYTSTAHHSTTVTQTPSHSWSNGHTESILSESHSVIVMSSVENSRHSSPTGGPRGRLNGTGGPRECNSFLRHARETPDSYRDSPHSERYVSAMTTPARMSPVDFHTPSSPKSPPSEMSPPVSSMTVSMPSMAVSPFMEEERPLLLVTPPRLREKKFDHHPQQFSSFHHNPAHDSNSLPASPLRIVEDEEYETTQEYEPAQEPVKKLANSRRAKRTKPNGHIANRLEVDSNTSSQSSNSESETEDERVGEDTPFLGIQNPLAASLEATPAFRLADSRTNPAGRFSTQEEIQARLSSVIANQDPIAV

Consider `CCOC(=O)CCN1C(=O)[C@H]2[C@H]3[C@H](O)[C@H](O)CC(=NOCC=C(C)CCC=C(C)C)[C@H]3CC[C@H]2C1=O`, for which the composite z-score is -0.137 in [1]; 0.757 in test [2]; -0.0734 in [3]; -0.274 in [4]; 0.762 in [5]; -0.601 in test [6]. For the same compound, the composite z-score in test [7] was -1.74; in test [9] it was 0.752; in test [10], 0.0722; in [11], 0.467; in [15] it was 0.0139; in test [17], 0.287. For the same compound, the composite z-score came out at 0.386 in [18], 0.089 in test [19] and 0.106 in test [20]. Besides, the z-score was -0.815 (inactive) in test [8]; 0.273 (inactive) in test [12]; -0.215 (inactive) in test [13]; -0.188 (inactive) in [14]; 0.857 (inactive) in test [16].

Take `CCN1C(=O)[C@H]2[C@H]3[C@H](O)[C@H](O)CC(=NOCC(C)C)[C@H]3CC[C@H]2C1=O`: the composite z-score in test [1] is -0.801; in test [2], 0.328; in [3], -0.0977; in test [4], 0.329; in test [5], 0.351; in test [6], -0.139. Moreover, the composite z-score in [7] was 0.124; in [9], 0.101; in test [10], -0.079; in [11], -0.332; in test [15], -0.153; in test [17] it was -0.019. Further, the composite z-score in test [18] turned out to be 0.569; in [19], 0.599; in test [20], 0.0167. Also, the z-score in [8] was 0.268 (inactive); in test [12] it was -0.349 (inactive); in test [13], 0.735 (inactive); in [14], 0.512 (inactive); in [16] it was 0.769 (inactive).

As for `CCN1C(=O)[C@H]2[C@H]3[C@H](O)[C@H](O)CC(=NO[C@H](C)c4cn([C@H](CO)Cc5ccccc5)nn4)[C@@H]3CC[C@H]2C1=O`, the composite z-score in test [1] is -0.907; in [2] it was 0.0378; in test [3], -0.116; in [4] it was 1.08; in test [5], 1.01; in test [6], 0.782. In addition, the composite z-score was 0.934 in [7]; 0.606 in test [9]; -0.344 in test [10]; 1.4 in test [11]; 1.59 in [15]; -0.207 in test [17]. Besides, the composite z-score in [18] was 0.496; in test [19], 0.89; in test [20], -0.0132. Further, the z-score in test [8] is 0.804 (inactive); in test [12] it was -0.444 (inactive); in test [13], 0.121 (inactive); in test [14], -0.371 (inactive); in [16], 0.607 (inactive).

Regarding `C[C@@H]1CC[C@@H](C(=O)O)N[C@H]1c1cccc(N2CCOCC2)c1`, the composite z-score was -0.406 in test [1]; 0.179 in [2]; -0.0428 in test [3]; 0.268 in [4]; 0.887 in [5]; 0.0719 in test [6]. Besides, the composite z-score in test [7] is 0.251; in test [9], 0.253; in test [10] it was -0.134; in [11] it was -0.618; in [15], 0.879; in test [17], -0.106. The composite z-score in test [18] was 0.377; in test [19], 0.597; in [20], -0.106. Also, the z-score in test [8] is -1.79 (inactive); in [12], 0.395 (inactive); in test [13], -0.623 (inactive); in test [14], -0.591 (inactive); in [16] it was 1.64 (inactive).

For `CC(CCN1CCc2nc(-c3ccccc3)c(-c3ccccc3)cc2C1)=NO[C@H](C)c1cn([C@H](CO)Cc2ccccc2)nn1`, the composite z-score in [1] was -0.11; in test [2], 0.575; in [3], -0.0569; in test [4], -0.332; in [5], -0.54; in test [6], 0.164. For the same compound, the composite z-score was 0.299 in test [7]; -0.125 in test [9]; -0.13 in test [10]; 0.485 in [11]; 0.381 in test [15]; 0.0272 in [17]. The figures for the composite z-score in [18], in test [19] and in [20] were 0.622, -0.0395 and -0.122, respectively. The z-score was -0.327 (inactive) in test [8]; -0.0115 (inactive) in [12]; -0.989 (inactive) in test [13]; -4.22 (inactive) in test [14]; 0.561 (inactive) in [16].
